# Results published in PubChem BioAssay (NCATS).
# Activity calls are given as the source filed them. The call rests on the fitted dose curve; in most records, active means well fitted curve in the direction sought with a large enough effect; inconclusive means small, poorly fitted or top-dose-only effect, or another doubt; inactive means no such curve, though single readings can be large or run the other way.
# Biological target: Luciferin 4-monooxygenase (Photinus pyralis) (UniProt P08659)
# Assay: Firefly luciferase counterscreen qHTS: Assay Interference Panel against the NCATS CANVASS Library (AID 1347363); further: 0% is about no effect
# Details: purified firefly luciferase, luminescence inhibition, 5 min; series mostly up to 57.5 µM; activity change, negative = inhibition: at the top concentration
# Description: Natural products and their derivatives continue to be wellsprings of nascent therapeutic potential. However, many laboratories have limited resources for biological evaluation, leaving their previously isolated or synthesized compounds largely or completely untested. To address this issue, the Canvass library of natural products was assembled (https://tripod.nih.gov/canvass), in collaboration with academic and industry researchers, for quantitative high-throughput screening (qHTS) across a diverse set of cell-based and biochemical assays. The pure (>85% purity by liquid chromatography/mass spectrometry [LC/MS]) Canvass library of 346 natural products were submitted by 45 academic laboratories and companies around the world. We collected pure natural products to circumvent deconvolution and structure elucidation due to time and resource limitations. The library was formatted into 1536-well plates and evaluated in 50 qHTS (in an 11-pnt concentration series) bioassays with broad scope of disease-relevant mechanisms. The resulting data set from 50 different assays was then systematically analyzed to identify overall trends and specific natural products with interesting biological activities. Reported herein are the results of each individual qHTS and their corresponding assay protocol. This assay determines potential interactions with a common luminescent coupling enzyme, P. pyralis (firefly) luciferase, to identify possible false positives in future assays. The assay measures the relative levels of luminescence, to identify compounds that inhibit the activity of luciferase. National Center for Advancing Translational Sciences (NCATS), Rockville, MD National Institute of Health (NIH), Bethesda, Maryland
# Luciferase Interference counterscreen protocol 1. In a 1536 well, black solid bottom, medium binding plates (Corning 7494), 3 uL of (1x) 50 mM Tris Acetate substrate solution containing 13.3 mM Mg-Acetate, 0.013 mM D-Luciferin, 0.013 mM ATP, 0.013% Tween-20, 0.067% BSA was dispensed into columns 1 to 48, rows 1 to 32 using the Bioraptr dispenser. 2. Compounds were pin transferred (~23 nL volume) via Wako Pin-tool (Wako Automation, Richmond VA) equipped with a 1536 pin head. The assay plates were treated with compounds in a concentration series with a final concentration range of 0.2 nM to 128 uM. 3. PTC124 was used as a control (25 uM, n = 32, column 2, row 1-32) at a final concentration of 142.9 nM and was pin transferred via Wako Pin-tool equipped with a 1536 pin head. 4. The assay plates were incubated in the dark for 15 minutes at room temperature. 5. One microliter of 4x detection reagent (0.04 ug/mL P. pyralis luciferase in 50 mM Tris-Acetate) was then added to the assay plates (column 2-48, rows 1-32) for a final assay volume of 4 uL. While 50 mM Tris-Acetate normalizing control was added to column 1, rows 1-32. 6. The assay plates were further incubated in the dark for 5 minutes at room temperature. 7. Luminescence signal was acquired via the ViewLux plate reader (PerkinElmer) using a clear emission filter and a 2 second exposure, 2x binning settings.
# Luciferin 4-monooxygenase (Photinus pyralis), sequence (P08659 whole entry, looked up): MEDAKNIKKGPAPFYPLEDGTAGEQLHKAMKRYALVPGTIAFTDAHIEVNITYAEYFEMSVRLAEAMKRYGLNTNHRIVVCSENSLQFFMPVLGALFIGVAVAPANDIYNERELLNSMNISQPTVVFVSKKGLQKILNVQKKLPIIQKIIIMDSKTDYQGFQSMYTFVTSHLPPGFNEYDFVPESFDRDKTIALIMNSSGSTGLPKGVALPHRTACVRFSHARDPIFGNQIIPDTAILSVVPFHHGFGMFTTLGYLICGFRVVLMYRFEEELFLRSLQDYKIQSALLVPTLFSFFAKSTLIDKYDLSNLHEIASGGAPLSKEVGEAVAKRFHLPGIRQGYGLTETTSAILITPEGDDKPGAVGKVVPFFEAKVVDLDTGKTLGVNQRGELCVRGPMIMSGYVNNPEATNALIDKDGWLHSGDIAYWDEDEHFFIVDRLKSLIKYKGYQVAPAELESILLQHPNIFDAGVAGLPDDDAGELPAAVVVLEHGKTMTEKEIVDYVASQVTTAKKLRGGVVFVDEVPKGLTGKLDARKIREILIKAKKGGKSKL
SMILES,"activity change, negative = inhibition",Potency
C[C@@H](CCC[C@]1(C)C(=O)C=C[C@]23C[C@H]4C[C@H](O[C@@]4(C)C2)C31)C(=O)N[C@@H](CO)C(=O)O (stereo not given in full),2.59% (inactive),
CN1CC[C@]2(c3cccc4c3N[C@@H]3N(C)CC[C@]43[C@@]34CCN(C)[C@@H]3Nc3ccccc34)c3ccccc3N[C@H]12,1.94% (inactive),
O=C(O)CC1OCc2c(O)cccc21 (stereo not given),-19% (inactive),
CO[C@H]1/C=C/CC[C@@H](S[C@@H]2O[C@H](CO)[C@@H](O)[C@H](O)[C@H]2O)CC(=O)O[C@@H](/C(C)=C/[C@H](C)C(=O)CCCC2CC(=O)NC(=O)C2)[C@@H](C)[C@@H]1O,-3.44% (inactive),
CCC1=C2CCCN3C(=O)O[C@H]([C@H]1OC(C)=O)[C@H]23,1.33% (inactive),
C[C@H]1C[C@@H]([C@@H]2CC[C@]34O[C@H](CC[C@@]35C[C@H](C)C(=O)O5)CN24)OC1=O,-12.3% (inactive),
COc1ccc([C@@H]2c3cc(OC)c(OC)cc3C(=O)[C@H](C)C2C)cc1OC (stereo not given in full),4.08% [at 11.5 µM] (inactive),
CCCCCCCCC[C@@H]1C[C@@H]2CC[C@H]3[C@@H](C(=O)OCCCCN=C(N)N)[C@@H](C)N=C(N1)N23,0% [at 34.3 µM] (inactive),
C=C1/C=C\C(CCC)=C\c2csc(n2)C(C)NC(=O)C[C@@]2(CC(=O)O)CCC(=C)[C@H](C1)S2 (stereo not given in full),-8.75% (inactive),
C=C[C@]1(C)CC[C@@H]([C@H](C)C(=O)/C=C/C(C)C)O1,-1.37% (inactive),
C=C1C(=O)O[C@H]2[C@H]1CC/C(CO)=C\CC[C@@]1(C)O[C@@H]21,1.16% (inactive),
C=C1C[C@@]23C=CC(=O)[C@@](C)(CCCC(C)C(=O)O)[C@@H]2C[C@@H]1CC3 (stereo not given in full),-10.5% (inactive),
C/C=C1/CC[C@@H]2c3[nH]c4ccccc4c3CCN2C1,-7.12% (inactive),
C[C@@H](O)[C@H]1OC(=O)C=C2[C@]3(C)[C@H]4[C@H](OC(=O)[C@@]4(C)[C@@H](O)[C@H]4O[C@H]43)[C@H]3O[C@@]231,0.581% (inactive),
C/C=C/c1cc(OC)c2c(c1)[C@@H](C)[C@H](c1ccc(O)c(OC)c1)O2,-3.08% (inactive),
C=C1[C@H]2CC[C@@]3(C=CC(=O)[C@@](C)(CCC(=O)Nc4c(O)ccc(C(=O)O)c4O)C3C2)[C@H]1O (stereo not given in full),-6.71% (inactive),
C[C@@H]1O[C@H](c2c(O)cc(O)c3c(=O)cc(-c4ccc(O)cc4)oc23)[C@H](O)[C@H](O)[C@H]1O,-5.38% (inactive),
CNc1ccc(Cl)cc1C(=O)OC[C@]1(C)[C@H]2CC[C@]3(C)[C@@H](C[C@@H](OC)[C@H](C)[C@H]3C3=C(O)C(=O)OC3O)[C@]2(C)CC[C@H]1O (stereo not given in full),-12.5% (inactive),
C1=C2CCCN[C@@H]2[C@@H]2CCN3CCCC[C@@H]3[C@H](C1)C2,1.22% (inactive),
C=C(C)CC[C@H](Cc1c(O)cc(O)c2c1O[C@H](c1ccc(O)cc1O)CC2=O)C(=C)C,2.36% (inactive),

SMILES,"activity change, negative = inhibition",Potency
COc1cc(/C=C/C(=O)O)ccc1O,-0.986% (inactive),
CCCCCCC[C@@H](C/C=C/CCC(=O)NCCc1c[nH]c2ccccc12)OC,4.67% (inactive),
O=Cc1ccc2n1C[C@@]1(C[C@H](O)[C@H](O)CO1)OC2,-4.61% (inactive),
COc1ccc(CCCc2cc(O)c(OC)c(O)c2)c(O)c1O,-16.8% (inactive),
O=c1cc(-c2ccc(O)cc2)oc2c([C@@H]3OC(CO)[C@H](O)[C@@H](O)[C@H]3O)c(O)cc(O)c12 (stereo not given in full),-4.87% (inactive),
CC12C[C@]3(O)O[C@@H](O1)[C@]1(COC(=O)c4ccccc4)[C@@H]3CC21OC1OC(CO)C(O)C(O)C1O (stereo not given in full),0.324% (inactive),
CCC[C@@H](C)/C=C(\C)[C@H](O)[C@H](C)/C=C/CC[C@@H](O)[C@H](C)[C@H](O)[C@H](C)[C@H](O)[C@H](C)[C@H]1O[C@H]([C@H](C)C(=O)O)CC[C@@H]1C,-14.5% (inactive),
COC1C(O)C(OC(N)=O)C(Oc2ccc3c(O)c(NC(=O)c4ccc(O)c(CC=C(C)C)c4)c(=O)oc3c2C)OC1(C)C (stereo not given),0.534% (inactive),
CC1=CC2=C[C@H](C)C[C@@]23OC(=C(C)C3=O)CC(C)(C)/C=C/C1=O,2.33% (inactive),
COc1ccc([C@@H]2c3cc(OC)c(OC)cc3C(=O)C(C)C2C)cc1OC (stereo not given in full),4.33% (inactive),
C[C@@H]1C(=O)[C@]23CC[C@H]1C[C@]21O[C@H]2C(C)(C)C=CC(=O)[C@]23COC1=O,0.435% (inactive),
Oc1ccc([C@H]2Oc3ccc(/C=C/c4cc(O)cc(O)c4)cc3C2c2cc(O)cc(O)c2)cc1 (stereo not given in full),-9.94% (inactive),
C=C1C(=O)O[C@H]2C[C@H](C)[C@@H]3CC(=O)C(C)=C3[C@H](O)[C@H]12,-0.394% (inactive),
Cc1cc(O)cc2oc(C[C@H](C)O)cc(=O)c12,-0.218% (inactive),
C=C(C)C(=O)O[C@H]1C[C@H](C)[C@@H](OC(C)=O)CC[C@@]2(C)O[C@@H]2[C@H]2OC(=O)C(COC(C)=O)=C12,-7.85% (inactive),
C=C(C)[C@@H]1CC[C@]2(C)CC[C@]3(C)[C@H](CC[C@@H]4[C@@]5(C)CC[C@H](O)C(C)(C)[C@@H]5CC[C@]43C)[C@@H]12,,inactive
O=Cc1ccc2n1C[C@@]1(C[C@H](O)[C@@H](CO)O1)OC2,-0.0971% (inactive),
CC(O)/C=C/C1(O)C(C)(C)CC(O)CC1(C)O (stereo not given),-0.303% (inactive),
CN1C(=O)[C@]23SS[C@@]1(C)C(=O)N2[C@H]1Nc2ccccc2[C@]1(c1c[nH]c2ccccc12)[C@@H]3O,-1.94% (inactive),
C[C@@H]1O[C@@H](Oc2c(-c3ccc(O)cc3)oc3cc(O)cc(O)c3c2=O)[C@H](O)[C@H](O)[C@H]1O,-9.68% (inactive),
